Assay outcomes from PubChem BioAssay.
The sample as a whole holds a higher share of hits than the screen did.
Sa helicase inh: S. aureus DNA helicase inhibition; inhibition, % (concentration not given with the values); 0.05% of 120,000 active; purified S. aureus helicase, fluorescence unwinding assay; in the data active = inhibition above about 25%, passing the limit was not always enough
Sa growth 42C: S. aureus growth inhibition. S. aureus RN4220 growth, OD600, 20 h, 42 °C; active compounds read low. relative growth, % (test concentration not listed). 0.53% of 170,000 active;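 active = relative growth at most 50% at the other temperature and 20+ points below 30 °C, or under 10% at both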
A number is an active result; – = inactive; · = no result shown.

SMILES | Sa helicase inh | Sa growth 42C
Cc1c2oc3c(C)ccc(C(=O)OC(C)C4NC(=O)C(C(C)C)N(C)C(=O)CN(C)C(=O)C5CCCN5C(=O)C(C(C)C)NC4=O)c3nc-2c(C(=O)OC(C)C2NC(=O)C(C(C)C)N(C)C(=O)CN(C)C(=O)C3CCCN3C(=O)C(C(C)C)NC2=O)c(N)c1=O (configuration not stated) | · | -0.6
CN(C)c1ccc(C(=C2C=CC(=[N+](C)C)C=C2)c2ccc(N(C)C)cc2)cc1 | · | –
O=C(/C=C\c1ccco1)Oc1cccc2cccnc12 | – | 1.6
c1ccc(CN2CCC(NCC3CCCO3)CC2)cc1 (configuration not stated) | – | –
CCS(=O)(=O)c1oc(-c2ccc(F)cc2)nc1S(=O)(=O)c1ccc(Br)cc1 | · | –
CCCn1c(=O)n(C)c(=O)c2c(SCC3CCCCO3)nc(CC(C)C)nc21 (configuration not stated) | – | –
Cc1c(O)ccc(-c2n[nH]c(C(F)(F)F)c2Oc2ccccc2)c1O | – | ·
CNC(=O)Sc1ccccc1Cl | · | -0.6
CC(C)N(CC(=O)c1cccs1)Cc1ccccc1 | – | -1.0
COc1ccc(/C=N/N2CCN(C)CC2)cc1 | – | –
O=C(Nc1nc2ccccc2s1)c1ccc(=O)[nH]c1 | – | –
O=C(O)C1CC(=O)N(CCC23CC4CC(CC(C4)C2)C3)C(=Nc2ccc(Cl)cc2)S1 (configuration not stated) | – | -0.5
CCN(CC)C(=O)c1cc(-c2ccccc2O)on1 | – | –
CCc1c(C)sc2c1CCN(C(=O)Nc1cc(OC)c(OC)c(OC)c1)C2c1ccccc1 (configuration not stated) | · | –
CCOC(NC(=O)Nc1ccc(Br)cc1)(C(F)(F)F)C(F)(F)F | · | -0.7
O=c1onc(-c2cccnc2)n1-c1ccccc1 | · | –
CC(C)(C)c1ccccc1OCCCCCn1ccnc1 | – | -1.0
CCOC(=O)C1=C(C)NC(C)=C(C(=O)OCC)C1C(=O)OCC(=O)NC1CCCCCC1 | – | –
N#C/C(=C\c1ccc(Cl)cc1Cl)c1c[nH]c2ccccc12 | · | –
CCOC(=O)c1c(C)[nH]c(C)c1C(=O)CSc1cccc[n+]1[O-] | – | –
CCOc1ccc(OCCCCn2ccnc2)cc1 | – | –
CCc1ccc(OC(=O)/C=C/c2ccco2)cc1 | – | –
COC(=O)CCS(=O)(=O)c1nc(-c2cccs2)cc(C(F)(F)F)n1 | – | 1.4
CC(C)N(Cc1ccccc1)C(=O)c1cccs1 | · | –
CCCCCCCCCCCCC[N+](C)(C)Cc1ccccc1 | · | -0.8
SMILES | Sa helicase inh | Sa growth 42C
CCCCc1oc2ccccc2c1C(=O)c1ccc(O)cc1 | – | –
Cc1nc2c(C(=O)NCCc3ccc(Cl)cc3)c[nH]n2c(=O)c1Cc1ccccc1F | · | 1.1
CCOC(=O)N1CCN(CCC(=O)c2ccc(Br)cc2)CC1 | – | -1.7
Cc1[nH]nc(-c2ccc(O)cc2O)c1Oc1ccc(C(C)C)cc1 | – | 29
O=C(Oc1ccccc1OC(=O)c1ccccc1)c1ccccc1 | – | –
CC(C)OC(=O)c1ccc2[nH]c3c(c2c1)CCCC3 | – | 34
c1ccc2c(OCCCCCn3ccnc3)cccc2c1 | – | -0.5
COc1ccc(OCCCn2ccnc2)cc1 | – | –
Cc1cccc(NC(=O)CN(C)S(=O)(=O)c2cccs2)c1C | – | –
CN(CC(=O)Nc1ncc(Cl)cc1Cl)Cc1ccc(Cl)cc1 | – | –
Cc1ccc(C(C)C)c(OCCn2ccnc2)c1 | – | –
COc1ccc(/C=C(\C#N)c2cccs2)cc1 | – | 47.2
C=CCn1c(O)c(N=O)c2ccccc21 | – | –
Cc1cc(OCCCCCn2ccnc2)cc(C)c1Cl | – | -0.9
CC[N+](C)(CC)Cc1ccccc1 | – | –
O=C(NN(c1ccccc1)c1ccccc1)c1ccc(S(=O)(=O)N2CCOCC2)cc1 | – | –
CCOC(=O)C(C#N)c1c(F)c(F)c(Br)c(F)c1F (configuration not stated) | – | -1.0
CC(NS(=O)(=O)c1ccc(Cl)s1)C1CC2CCC1C2 (configuration not stated) | – | –
O=C(Oc1ccc(-c2nnco2)cc1)c1oc2ccccc2c1COc1ccccc1 | – | –
Cc1cccc(NC(=S)NC2CCCC2)c1 | – | –
CC(O)CNc1nc2ccccc2nc1-c1ccccc1 (configuration not stated) | – | –
O=C(c1ccc(-c2ccccc2F)o1)N(CC1CCCO1)C1CCS(=O)(=O)C1 (configuration not stated) | – | –
Cc1ccc(C)c(N=Cc2ccccc2O)c1 | · | –
Cc1nc2c(C(=O)NCc3ccccc3Cl)c[nH]n2c(=O)c1Cc1cccc(Cl)c1 | · | 0.6
O=C(Nc1ccccc1N1CCCC1)c1ccc(CSc2ncn[nH]2)cc1 | – | –
SMILES | Sa helicase inh | Sa growth 42C
CCOC(=O)c1ccc(NS(=O)(=O)c2cc(-c3cc(C)no3)ccc2C)cc1 | – | –
COc1ccccc1C1C=C(c2cccnc2)Nc2nc3ccccc3n21 (configuration not stated) | – | –
C[n+]1ccc(/C=C/c2ccccc2O)c2ccccc21 | 50 | –
O=c1c2cnn(CCO)c2ncn1C/C=C/c1ccccc1 | – | –
O=C1C(Sc2ncn[nH]2)=C/C(=N/S(=O)(=O)c2ccc(F)cc2)c2ccccc21 | – | 1.1
Cc1cccc(OC(=O)c2cc(-c3ccc4c(c3)OCCO4)on2)c1C | · | 0.1
CCc1cc(=O)oc2c(O)c(O)ccc12 | – | –
COc1ccc2cc3c(N)nn(C(=O)Cc4c(F)cccc4Cl)c3nc2c1 | – | –
Clc1ccc(-c2cnc3nonc3n2)cc1 | – | 0.0
CCOC(=O)C(C#N)c1ccccn1 (configuration not stated) | · | –
CCc1ccc(C(=O)Nc2ccc(S(N)(=O)=O)cc2)cc1 | · | –
CC(=O)N=Nc1c2[nH]c3ccccc3nc-2c2ccccc12 | – | 7.6
COc1ccc(-c2n[nH]c(C(F)(F)F)c2-c2cc3ccccc3o2)c(O)c1 | – | 3.9
N#Cc1cc(-c2ccc(Cl)cc2)no1 | – | –
CC(=O)Nc1ccc(S(=O)(=O)N2CCC(C)CC2)cc1 | – | –
CC(C)NC(=O)NC(=O)c1ccccc1 | – | –
CS(=O)(=O)c1sc(C#N)c2c1C(=O)CCC2 | – | 0.4
O=S(=O)(Nc1cc(Sc2ncn[nH]2)c(O)c2ccccc12)c1cccs1 | – | –
Oc1ccccc1-c1cc(C(F)(F)C(F)F)no1 | – | 1.5
CC1CN/C(=C/C(=O)c2ccc(Br)cc2)C(=O)N1 (configuration not stated) | – | –
CC(=O)Oc1ccc(OCc2ccccc2)cc1 | – | –
OC(CNCc1ccccc1)Cn1c2ccc(Cl)cc2c2cc(Cl)ccc21 (configuration not stated) | – | -0.9
CCc1ccc(Nc2c3c(nc4ccccc24)CCCC3)cc1 | – | –
Cc1[nH]c(=O)n(C(C)(C)C)c(=O)c1Br | – | –
Cc1ccc2c(c1)c1c3n2CCN=C3CCC1 | – | –
SMILES | Sa helicase inh | Sa growth 42C
CCn1c(O)c(C=Nc2ccc(OC)cc2)c(=O)n(CC)c1=S | – | –
Cn1c(=O)c2[nH]c(=S)[nH]c2n(C)c1=O | – | –
Fc1ccc(Nc2nc(-c3ccncc3)nc3ccccc23)cc1 | – | –
CN(C)S(=O)(=O)c1ccc2ncn(O)c2c1 | – | –
C[n+]1ccc(/C=C/c2ccc3c(c2)OCO3)c2ccccc21 | – | 0.0
Cn1c2ccc(F)cc2c2nc3n(c(=O)c21)CCS3 | – | –
N#C/C(=N\Nc1ccc(F)cc1)C(N)=S | – | 0.0
NC(=O)c1c(NC(=O)C2=COCCO2)sc2c1CCCC2 | – | ·
CCn1c(C(=O)N2CCCC(C(=O)NC(C)C34CC5CC(CC(C5)C3)C4)C2)cc2sccc21 (configuration not stated) | – | –
COc1ccc(C(=O)c2cc(CC(=O)O)c(-c3ccc(OC)cc3)s2)cc1 | – | –
Cc1nnc2n(c1=O)N=C(N)CS2 | – | –
